Source: PubChem BioAssay
3T3 cytotox – cytotoxic compounds in NIH 3T3 cells; NIH 3T3 viability, CellTiter-Glo ATP luminescence, 48-72 h; Potency, µM (doses to about 96.7 µM), without a hit: at the highest dose activity change, negative = cytotoxicity, usual class: inhibitors; 94,000 tested, 4.3% active; AID 1345082; note: nearly all actives have a fitted effect of over 55% in size
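First NIH 3T3 cells are plated at 400 cells/well; next compound is pinned in; then plates incubate 48 or 72 hr at 37 °C; finally CellTiter-Glo is added and luminescence read after 10 min.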
hNpr1 antagonist – blocks ANP-stimulated signaling of human Npr1 receptor | HEK293 hNpr1 GloSensor cGMP, ANP-stimulated luminescence | Potency, µM (titrated, usually from 46.3 µM), for the others: top-dose activity change, negative = inhibition, actives largely listed as inhibitors | 76,000 tested, 1.6% active | AID 1347048; calls by dose curve; note: nearly all actives have a fitted effect of over 60% in size
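Compound pre-incubated 30 min at room temperature on GloSensor-loaded HEK293 cells stably carrying hNpr1 and the pGS-40F cGMP biosensor. Stimulation uses hNppA at 0.1 nM final; luminescence is taken at baseline and 20 min post-agonist.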
GPT2 inh – inhibitors of human GPT2 alanine aminotransferase. Q8TD30. Recombinant GPT2, coupled pyruvate oxidase/HRP Amplex Red fluorescence. Potency, µM (doses to about 57.7 µM), for inactives: at the top dose activity change, negative = inhibition, usual class: inhibitors. 100,000 tested, 0.25% active. AID 1671188; note: nearly all actives have a fitted effect of over 60% in size
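Inhibition is scored from Amplex Red fluorescence generated when pyruvate oxidase and HRP act on pyruvate released by GPT2. Reactions contain 10ng/uL enzyme, 250uM a-KG and 2mM L-alanine and run 30 min at room temperature.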
Luciferase inh – Photinus pyralis luciferase inhibition | 76,000 tested, 2.5% active | Potency, µM (top dose mostly 115 µM), most hits filed as inhibitors | purified P. pyralis luciferase, luminescence, biochemical | P08659; note: nearly all actives have a fitted effect of over 65% in size
Target sequence (P08659 whole entry, looked up): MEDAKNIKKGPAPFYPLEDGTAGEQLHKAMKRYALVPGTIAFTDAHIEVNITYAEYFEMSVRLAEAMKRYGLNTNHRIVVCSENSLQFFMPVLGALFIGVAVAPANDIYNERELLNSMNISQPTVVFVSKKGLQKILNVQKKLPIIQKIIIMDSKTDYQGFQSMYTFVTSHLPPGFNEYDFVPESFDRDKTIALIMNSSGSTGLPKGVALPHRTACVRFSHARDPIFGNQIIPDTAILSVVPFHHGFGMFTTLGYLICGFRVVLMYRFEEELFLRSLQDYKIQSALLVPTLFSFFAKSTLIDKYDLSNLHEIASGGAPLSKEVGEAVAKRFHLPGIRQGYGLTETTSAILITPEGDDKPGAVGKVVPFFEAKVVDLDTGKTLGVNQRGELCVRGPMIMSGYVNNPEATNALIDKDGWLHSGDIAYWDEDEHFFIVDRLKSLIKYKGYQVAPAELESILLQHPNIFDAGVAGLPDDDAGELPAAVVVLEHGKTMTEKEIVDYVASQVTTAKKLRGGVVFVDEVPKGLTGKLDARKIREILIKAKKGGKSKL
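Inhibitors were tested against purified firefly luciferase in a biochemical, low-substrate format (both substrates at 10uM) and luminescence measured with a CCD imager.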
HEK cytotox – kills HEK 293 cells; HEK 293 viability, ATP luminescence (CellTiter-Glo), 48-72 h; Potency, µM (doses to about 115 µM), for inactives: at the top dose activity change, negative = cytotoxicity, actives largely listed as inhibitors; 94,000 tested, 6.6% active; AID 1345083; note: nearly all actives have a fitted effect of over 60% in size
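HEK 293 cells seeded at 250 cells/well were exposed to compound for 48 or 72 hr at 37 degree Celsius. Viability taken as ATP content by CellTiter-Glo luminescence.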
Starred values were filed as active, the others as inactive; i = inactive; ? = inconclusive; . = not tested or not shown; [ ] = dose if it differs, or a comment. Only some compounds are listed: those with a hit (about 10% of all), similar ones and a draw of the others. Unless noted, calls come from the whole dose curve; as a rule, active = well fitted curve in the direction sought with a large enough effect; inconclusive = small, poorly fitted or top-dose-only effect, or another doubt; inactive = no such curve, though single readings can be large; an effect the other way counts as inactive or inconclusive. % is set by controls: 0 for no effect and ±100 for the full control effect; potency is the fitted concentration of half-maximal effect.

SMILES	3T3 cytotox	hNpr1 antagonist	GPT2 inh	Luciferase inh	HEK cytotox
Cc1ccc2nc(CO[C@H]3CN(C(=O)C4CC4)C[C@H]3F)[nH]c2c1	-16%[138 µM]	-15%[70.6 µM]	?	28µM*	-8%[172 µM]
CCCN1CCC(N2CCC(C(=O)Nc3cccc(-c4cccc(F)c4)c3)CC2)CC1	25µM*	-20%	-9%	i	22µM*
C=CCN1Cc2cc(F)ccc2N(CC(O)COc2ccccc2)CCC1=O (configuration not stated)	?	.	.	.	45µM*
CN(C)c1nccnc1OC1CCN(C(=O)c2ccoc2)C1 (configuration not stated)	i	3%	-2%	40µM*	22%
O=C1N[C@@H]2CCN(C(=O)c3ccc(-c4ccccc4)cc3)[C@@H]2C(=O)N1Cc1ccccc1	112µM*	-3%[70.6 µM]	-12%[88.5 µM]	?	?
O=C1CC2(CCN(C(=O)c3ccc(Cl)cc3)CC2)Oc2cc(Cl)ccc21	?	.	i	.	?
O=c1c2nc(-c3ccccc3C(F)(F)F)ccc2ncn1C1CC1	?	3%[70.6 µM]	2%[88.5 µM]	i	-2%[172 µM]
O=C(NCC1CCN(c2cc(-c3ccc(F)cc3)[nH]n2)CC1)c1cc(C2CC2)[nH]n1	?	-27%	?	?	?
COc1cc(-c2nc(-c3c(C)noc3C)cc3[nH]c(C)cc23)ccn1	?	-17%[70.6 µM]	-10%[88.5 µM]	i	89µM*
CC(=O)N[C@H]1CN(C2CCN(c3ccc(F)cc3C)CC2)C[C@@H]1C1CC1	-30%	2%	i	i	?
COC(=O)c1ccc2nc(CO[C@H]3CN(Cc4ccc5ccccc5n4)C[C@H]3F)[nH]c2c1	?	1%[70.6 µM]	-11%[88.5 µM]	?	100µM*
CC(=O)N1CCN(c2nc3c(s2)CC(C(=O)NCc2ccc(C(C)C)cc2)CC3)CC1 (configuration not stated)	?	?	i	i	45µM*
Cn1nc(C2CCCN(C(=O)Nc3ccc4c(c3)OCCO4)C2)n(C2CCCC2)c1=O (configuration not stated)	2%	-2%	1%	32µM*	12%
COc1cc(Cl)c(C)cc1NC(=O)c1cc2n(n1)CC(c1ccc(Cl)cc1)OC2 (configuration not stated)	?	-2%	i	i	?
COC(=O)[C@@H]1Cc2c[nH]c3cccc(c23)[C@H](CC(C)C)N1	-7%[230 µM]	6%[70.6 µM]	-20%[88.5 µM]	i	?
O=C(c1ccccc1)N1CCCC2(CC(c3cccc(C(F)(F)F)c3)=NO2)C1 (configuration not stated)	-30%	.	?	.	?
COc1cccc(CN2CC3(CCN(C)C3)c3cc(C(=O)NC4CCCCC4)ccc32)c1 (configuration not stated)	25µM*	-10%[70.6 µM]	i	i	56µM*
CCN1c2cc(C(=O)Nc3ccc(C)cc3)ccc2C(=O)N2CCCCC21 (configuration not stated)	35µM*	?	0%	i	40µM*
CCc1cccc2c(C(CC(=O)NCc3ccco3)c3cccc([N+](=O)[O-])c3)c[nH]c12 (configuration not stated)	32µM*	-5%	i	i	45µM*
CCOCC1(C)COc2ccc(C(=O)Nc3ccccn3)cc2N1 (configuration not stated)	?	?	-3%[88.5 µM]	16µM*	?
O=C(C1CCCCC1)N1CCC2(CC(c3cccnc3)=NO2)C1 (configuration not stated)	1%	.	i	.	-13%
COc1ccc(-c2nc(C3CC3)nc3c2CN([S+](=O)([O-])c2ccccc2)CC3)cc1	18µM*	.	3%	.	2%
O=C(NC1CCN(c2cc(-c3ccccc3)[nH]n2)CC1)c1ccc(Cl)cc1	20µM*	-27%	5%	i	?
Cc1cccc(CN2CCc3nc(C(=O)NCc4ccccc4)oc3CC2)c1	?	-27%[70.6 µM]	0%[88.5 µM]	i	?
Cn1cnc([S+](=O)([O-])N2CCCC(c3nnc4n3C(C(=O)O)CC4)C2)c1 (configuration not stated)	0%	.	5%	.	i
SMILES	3T3 cytotox	hNpr1 antagonist	GPT2 inh	Luciferase inh	HEK cytotox
COCCN1CCNc2nc(COc3ccc(CN(C)C)cc3)n(Cc3ccccc3)c2C1=O	-56%	-3%	1%	i	-52%
CN(Cc1ccc(N2CCCCC2)cc1)C(=O)CCC[C@H]1NC[C@@H]2C[C@H]1CN(Cc1ccccc1)C2	18µM*	-2%	i	i	?
Cc1cc2c(-c3cccc(O)c3)nc(-c3c(C)noc3C)cc2[nH]1	35µM*	-22%[70.6 µM]	2%[88.5 µM]	i	45µM*
OC[C@@H]1CN(C2CCCC2)C[C@H]1c1nc(-c2cccnc2)no1	0%	-2%	i	32µM*	-6%
COc1ccccc1-c1cccc(CN2CCCC(C(=O)NCCc3ccc(F)cc3)C2)c1 (configuration not stated)	32µM*	.	-1%	.	?
O=C(Nc1ccccc1)c1nc2c(o1)CCN(Cc1ccc(F)c(Cl)c1)CC2	?	4µM*	-2%[88.5 µM]	8.9µM*	?
CCCNC(=O)N1CC(Oc2ccc(-c3nc(-c4ccccc4)no3)cc2)C1	-41%	0.4µM*	i	?	-51%
O=C(CNC(=O)c1cccc(-c2ccc(C(F)(F)F)cc2)c1)NCCC1CCCCC1	22µM*	.	i	.	22µM*
COc1ccc2ccc(OCc3nc(C(=O)N4CCC(NC(C)=O)CC4)co3)cc2c1	?	-23%	4%	i	?
CS(=O)(=O)N1C[C@H]2CCN(Cc3cn[nH]c3-c3ccccc3)C[C@H]21	-19%	-2%	i	i	-23%
COCC(=O)NC1CCC12CCN(C(=O)Cc1cccnc1)CC2 (configuration not stated)	i	6%	i	i	i
Cc1ccc(-c2nnc3ccc(N(C)c4cccc(C)c4)nn23)nc1	?	-1%[70.6 µM]	2%[88.5 µM]	i	56µM*
COc1ccc(-n2cc(CN3CCCN(C)CC3)c(-c3cccc(F)c3)n2)cc1	45µM*	-6%	-49%	i	?
O=C(NCc1cccnc1)C1(CCO)CC12CCOCC2 (configuration not stated)	i	4%	-12%	28µM*	0%
Cc1cc2c(-c3ccccc3O)nc(-c3c(C)noc3C)cc2[nH]1	?	7%[70.6 µM]	-6%[88.5 µM]	i	?
CC(C)CCN1CCC2(CC1)C(=NC1CCCC1)NC(=O)N2c1cc(F)cc(F)c1	-11%	.	-2%	.	4%
COc1ccccc1Nc1ccnc(N2CCC(C(=O)NC3CCCC3)CC2)n1	?	.	-10%	.	?
COC(=O)[C@@H]1Cc2ncn(C)c2CN1S(=O)(=O)c1ccc2ccccc2c1	79µM*	0%[70.6 µM]	i	i	-7%[172 µM]
O=C(NCc1ccc(F)cc1)c1cc2c(s1)CCN(C(=O)c1ccc(F)cc1)C2	?	-28%	i	i	?
